Shown are actives, neighbours in structure and some others; about 1.8% of the full set was active somewhere.
S1P1 agonist – activates the human S1P1 receptor; actives 1.5% (n = 16,000); activation, % at 4.5 µM; S1P1 agonist cell-based reporter assay; in the data active = activation above about 80%
rat GALR2 ag – agonists of rat galanin receptor 2 (GALR2); O08726; cell-based GALR2 agonist screen; activation, % at 10 µM; actives 0.5% (n = 16,000); AID 833; in the data active = activation above about 15%
TLR4 MyD88 blk – inhibitors of human TLR4-MyD88 binding; O00206; Cell-based TLR4-MyD88 binding inhibition assay; inhibition, % at 10 µM; actives 0.06% (n = 16,000); in the data active = inhibition above about 45%
Target sequence (O00206 whole entry, looked up): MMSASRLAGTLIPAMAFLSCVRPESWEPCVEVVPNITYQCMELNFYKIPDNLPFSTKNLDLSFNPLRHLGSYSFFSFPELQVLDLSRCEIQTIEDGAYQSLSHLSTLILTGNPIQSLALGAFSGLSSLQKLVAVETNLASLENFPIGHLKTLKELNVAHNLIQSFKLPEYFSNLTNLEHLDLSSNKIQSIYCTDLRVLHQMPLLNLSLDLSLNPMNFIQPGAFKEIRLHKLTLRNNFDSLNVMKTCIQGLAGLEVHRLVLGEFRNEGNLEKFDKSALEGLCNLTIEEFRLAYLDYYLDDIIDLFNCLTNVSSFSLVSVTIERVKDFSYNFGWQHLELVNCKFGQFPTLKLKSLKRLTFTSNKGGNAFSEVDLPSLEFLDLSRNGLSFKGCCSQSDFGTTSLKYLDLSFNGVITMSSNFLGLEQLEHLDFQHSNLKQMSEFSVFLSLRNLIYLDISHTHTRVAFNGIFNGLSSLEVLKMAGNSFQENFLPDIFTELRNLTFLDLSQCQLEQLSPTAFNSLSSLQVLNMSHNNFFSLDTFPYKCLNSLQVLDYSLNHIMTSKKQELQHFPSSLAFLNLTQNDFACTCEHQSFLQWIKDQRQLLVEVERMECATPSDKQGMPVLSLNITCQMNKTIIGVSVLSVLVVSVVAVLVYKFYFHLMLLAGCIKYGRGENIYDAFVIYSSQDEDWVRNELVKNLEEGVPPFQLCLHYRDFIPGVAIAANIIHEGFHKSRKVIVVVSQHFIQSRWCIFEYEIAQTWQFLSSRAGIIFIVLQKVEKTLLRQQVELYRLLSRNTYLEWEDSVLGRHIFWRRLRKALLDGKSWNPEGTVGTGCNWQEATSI
The depositor's hits bear a star.

For N#CC(C#N)=NNc1ccc(C(F)(F)F)cc1 the results were S1P1 agonist 115*, rat GALR2 ag -14 and TLR4 MyD88 blk -33.
`FC(F)(F)c1ccc2c(c1)nnn2C1CCNCC1` gave S1P1 agonist -2, rat GALR2 ag -7 and TLR4 MyD88 blk -3.
Screening N#CCc1cccc(CC#N)c1 returned S1P1 agonist 5, rat GALR2 ag -3 and TLR4 MyD88 blk 3.
`N#CC(C#N)=NNc1ccc(OC(F)(F)F)cc1` gave S1P1 agonist 109*, rat GALR2 ag -12 and TLR4 MyD88 blk -23.
For O/N=C\c1c[nH]c2ccccc12 the results were S1P1 agonist 18, rat GALR2 ag -9 and TLR4 MyD88 blk -4.
`c1ccc(N2CCN(Cc3c[nH]c4ccccc34)CC2)cc1` gave S1P1 agonist 1, rat GALR2 ag -4 and TLR4 MyD88 blk -16.
